MCF10A rereplic: inducers of DNA re-replication in MCF 10A breast cells. MCF 10A DNA re-replication, Hoechst nuclear intensity, 48 h. Potency, µM (titrated, usually from 46.1 µM), for inactives: at the top dose activity, positive = re-replication, hits mostly activators. actives 2.9% (n = 350,000). AID 624296; further: potency means the concentration at half of the fitted maximal effect; % of control where 0% means no effect; nearly all actives have a fitted effect of over 50% in size
IL-1B inflam inh: inhibitors of inflammasome signaling (IL-1 beta secretion); actives 4.7% (n = 360,000); activity change, % at 57.5 µM; THP-1 LPS/ATP IL-1B secretion, AlphaLISA, 16 h; stronger effect = lower value; in the data active means activity change below about -50%; inconclusive means mostly about -30% to -49%; further: on the % scale 0 is the no-effect control and ±100 the full control effect
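Secreted IL-1B measured by AlphaLISA bead assay after 16 h compound exposure of THP-1 cells; compounds (final up to 57.5 uM) added 1 h before LPS (250 ng/mL) and ATP (1.25 mM) stimulation; lower signal means less secretion.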
Vif-A3F inh: blocks the Vif interaction with APOBEC3F | HeLa A3F-eYFP + Vif (tagged APOBEC3F with the HIV-1 protein that degrades it), YFP fluorescence increase | Potency, µM (doses to about 46.1 µM), without a hit: at the top dose activity, negative = active | actives 0.2% (n = 390,000); further: potency means the concentration at half of the fitted maximal effect; % of control where 0% means no effect; nearly all actives have a fitted effect of over 65% in size
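HeLa cells stably expressing A3F-eYFP plus Vif, plated and incubated overnight at 37 deg C, then exposed to compounds overnight at 37 deg C. Blocked degradation read as raised yellow fluorescence (Ex 488/Em 500-530).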
Vif-APOBEC3G blk: Vif-A3G binding inhibition | HeLa A3G-eYFP + Vif (tagged APOBEC3G with the HIV-1 protein that degrades it), YFP fluorescence, overnight | Q9HC16 | actives 0.076% (n = 410,000) | Potency, µM (series often up to 46.1 µM), inactives show at the top dose activity, negative = active, most hits filed as inhibitors | AID 602310; further: potency means the concentration at half of the fitted maximal effect; on the % scale 0 is the no-effect control and ±100 the full control effect; nearly all actives have a fitted effect of over 60% in size
Target sequence (Q9HC16 whole entry, looked up): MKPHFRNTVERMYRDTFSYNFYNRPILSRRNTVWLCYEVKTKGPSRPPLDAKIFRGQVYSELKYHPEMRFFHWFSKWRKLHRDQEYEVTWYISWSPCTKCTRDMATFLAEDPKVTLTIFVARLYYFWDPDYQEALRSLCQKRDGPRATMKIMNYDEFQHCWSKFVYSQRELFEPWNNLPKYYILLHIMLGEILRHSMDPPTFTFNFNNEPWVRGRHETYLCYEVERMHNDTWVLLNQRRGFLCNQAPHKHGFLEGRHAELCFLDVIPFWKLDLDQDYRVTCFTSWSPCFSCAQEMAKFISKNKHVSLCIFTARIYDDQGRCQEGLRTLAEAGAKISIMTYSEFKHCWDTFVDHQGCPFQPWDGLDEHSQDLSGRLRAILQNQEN
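HeLa cells stably expressing Vif and C-terminally eYFP-tagged A3G, seeded overnight at 37 deg C, then exposed to compound by pintool overnight at 37 deg C. Rise in yellow fluorescence (Ex 488/Em 500-530, Acumen) marks blocked Vif-driven A3G degradation.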
SW480 rereplic: DNA re-replication induction in SW480 cells; Potency, µM (doses to about 46.1 µM), for the others: at the highest dose re-replication activation, actives largely listed as activators; actives 1.8% (n = 340,000); SW480 DNA re-replication, Hoechst DNA content imaging, 48 h; further: potency means the concentration at half of the fitted maximal effect; % of control where 0% means no effect; nearly all actives have a fitted effect of over 55% in size
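Compounds, transferred as 23 nL by pin tool, were incubated with cells for 48 hr; DNA content per nucleus was then quantified by Hoechst staining and fluorescence plate imaging.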
Giardia killer: kills Giardia lamblia. Giardia lamblia trophozoite viability. activity change, % at 7.66 µM, hits read low. actives 0.15% (n = 340,000). AID 540267; in the data active means activity change below about -80%; inconclusive means between about -30% and that limit;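 further: parasites exposed to compound for two days anaerobically before the ATP read; on the % scale 0 is the no-effect control and ±100 the full control effect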
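Media and compound were dispensed first, then trophozoites at 100 cells/well; plates sat 48 hrs at 37 deg C without oxygen before ATP luminescence reagent was added and read after 15-30 min at room temperature.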
* = called active by the depositor. Hits are enriched below; roughly 6.9% of the tested compounds scored in any of these assays. Unless noted, the call rests on the fitted dose curve; in most records, active means well fitted curve in the direction sought with a large enough effect; inconclusive means small, poorly fitted or top-dose-only effect, or another doubt; inactive means no such curve, though single readings can be large; an effect the other way counts as inactive or inconclusive.

How did CCOc1ccc(NC(=O)CN(c2ccc(Cl)cc2C)S(=O)(=O)c2ccccc2)cc1 do in these assays?
Vif-A3F inh: 2%; Vif-APOBEC3G blk: 6%

How did CCn1nc(-c2ccccc2)c(-c2ccccc2)c(C(=O)OCCOC)c1=O do in these assays?
Vif-A3F inh: -4%; Vif-APOBEC3G blk: 2%

What do the screens show for `O=C(CN1C(=O)S/C(=C\c2ccc(F)cc2)C1=O)NC1C=CS(=O)(=O)C1` (stereo not given)?
MCF10A rereplic: 3%; IL-1B inflam inh: 0; Vif-A3F inh: 1%; Vif-APOBEC3G blk: -4%; SW480 rereplic: 20%; Giardia killer: -6

Results for CCOc1cc(C#N)c(NC(=O)c2cccnc2)cc1OCC ?
MCF10A rereplic: 3.7µM*; IL-1B inflam inh: 49; Vif-A3F inh: 2%; Vif-APOBEC3G blk: inconclusive; SW480 rereplic: 5.2µM*; Giardia killer: 3

What do the screens show for `CC(=O)Nc1ccc(NC(=O)c2ccc(NS(=O)(=O)c3cc(C(C)(C)C)cc(C)c3C)cc2)cc1`?
MCF10A rereplic: 18µM*; IL-1B inflam inh: 29; Vif-A3F inh: inconclusive; Vif-APOBEC3G blk: inconclusive; SW480 rereplic: 1%; Giardia killer: 5

What do the screens show for `Nc1nc2c(-c3ccc(Br)cc3)nnn2c2ccccc12`?
MCF10A rereplic: 5.2µM*; IL-1B inflam inh: 30; Vif-A3F inh: 1%; Vif-APOBEC3G blk: 2%; SW480 rereplic: 10µM*; Giardia killer: -18

What do the screens show for `N#Cc1c(Nc2ccccc2)sc(C(=O)c2ccccc2)c1N`?
MCF10A rereplic: 0%; IL-1B inflam inh: -14; Vif-A3F inh: -6%; Vif-APOBEC3G blk: -8%; SW480 rereplic: 0%; Giardia killer: -3

Results for CC1CCC(NC(=O)c2ccc3c(c2)N(Cc2ccccc2F)C(=O)c2ccccc2S3=O)CC1 (stereo not given) ?
Vif-A3F inh: 6%; Vif-APOBEC3G blk: 0%

How did CN(C)c1ccccc1-c1cc(NC=O)c2ncc(-c3cccc(C(F)(F)F)c3)n2c1 do in these assays?
IL-1B inflam inh: -74*; Vif-APOBEC3G blk: inconclusive

What do the screens show for `CCOC(=O)/C(C#N)=C/c1cn(CCOc2ccc(OC)cc2)c2ccccc12`?
MCF10A rereplic: 16µM*; IL-1B inflam inh: 14; Vif-A3F inh: 1%; Vif-APOBEC3G blk: 8%; SW480 rereplic: 4%; Giardia killer: -11

How did CCc1ccc(OCC(=O)Nc2cc3oc4ccccc4c3cc2OC)c(Br)c1 do in these assays?
Vif-A3F inh: 2%; Vif-APOBEC3G blk: -2%

What do the screens show for `COCCCNC(=O)c1ccccc1Oc1ccccc1`?
MCF10A rereplic: 0%; IL-1B inflam inh: 14; Vif-A3F inh: -1%; Vif-APOBEC3G blk: -6%; SW480 rereplic: -5%; Giardia killer: -1

What do the screens show for `Brc1ccccc1CN1CCN(Cc2c[nH]c3ccccc23)CC1`?
MCF10A rereplic: inconclusive; IL-1B inflam inh: -103*; Vif-A3F inh: 1%; Vif-APOBEC3G blk: -8%; SW480 rereplic: -121%; Giardia killer: -1

What do the screens show for `C=CCn1cccc(C(=O)Nc2ccc(C)c(C)c2)c1=O`?
MCF10A rereplic: 7%; IL-1B inflam inh: -78*; Vif-A3F inh: 11%; Vif-APOBEC3G blk: 3%; SW480 rereplic: 3%; Giardia killer: -3

How did CCCOC(=O)c1[nH]c2c(c1C)C(=O)CC(c1ccc(OC)c(OC)c1)C2 (stereo not given) do in these assays?
MCF10A rereplic: 0%; IL-1B inflam inh: 16; Vif-A3F inh: -16%; Vif-APOBEC3G blk: -1%; SW480 rereplic: 0%; Giardia killer: 6

What do the screens show for `Cc1ccccc1C(=O)N1CCN(c2ccc(NC(=O)CSc3ccc(Cl)cc3)cc2)CC1`?
MCF10A rereplic: inconclusive; IL-1B inflam inh: -72*; Vif-A3F inh: -6%; Vif-APOBEC3G blk: 9%; SW480 rereplic: -4%; Giardia killer: -5
